In PubChem BioAssay (NCATS):
Inconclusive results are not listed. Calls of active or inactive are those of the source. Calls come from the whole dose curve; as a rule, active = well fitted cell-killing curve with a large enough effect; inconclusive = small, poorly fitted or top-dose-only effect, or effect the other way; inactive = no such curve, though single readings can be large or run the other way.

Assay: Quantitative High-Throughput drug screen in 47 multiple myeloma cell lines against the NCATS MIPE library collection: UTMC2_PLB cell viability assay (AID 1919868); note: nearly all actives have a fitted effect of over 55% in size
Conditions: CellTiter-Glo ATP luminescence, 48 h; series mostly up to 45.8 µM
Excerpt: PI: Beverly A. Mock Ph.D.
Laboratory of Cancer Biology and Genetics,
Center for Cancer Research, National Cancer Institute,
National Institute of Health, Bethesda, Maryland
Drug resistance and disease progression are common in multiple myeloma (MM) patients, underscoring the need for new therapeutic combinations. […] We hypothesized that effective combinations would reduce MYC expression and enhance p16 activity. […] These preclinical data identify potentially useful drug combinations for evaluation in drug-resistant MM and reveal potential mechanisms of combined drug sensitivity.
Described herein is the primary MIPE qHTS used to cherrypick compounds. Validated compounds were then further tested for potential synergistic activiy.
[1] Peat TJ, Gaikwad SM, Dubois W, Gyabaah-Kessie N, Zhang S, Gorjifard S, Phyo Z, Andres M, Hughitt VK, Simpson RM, Miller MA, Girvin AT, Taylor A, Williams D, D'Antonio N, Zhang Y, Rajagopalan A, Flietner E, Wilson K, Zhang X, Shinn P, Klumpp-Thomas C, McKnight C, Itkin Z, Chen L, Kazandijian D, Zhang J, Michalowski AM, Simmons JK, Keats J, Thomas CJ, Mock BA. Drug combinations identified by high-throughput screening promote cell cycle transition and upregulate Smad pathways in myeloma. Cancer Lett. 2023 Aug 1;568:216284. doi: 10.1016/j.canlet.2023.216284. Epub 2023 Jun 24. PMID: 37356470; PMCID: PMC10408729.
SEQUENCE No. (e.g., 1, 2, 3, etc.); […] (e.g., Cells, Incubation, Reagent, etc.); VALUE and DESCRIPTION.
1; Cells; 5 uL; white, solid bottom 1536-well Greiner assay plate.
2; Compounds; 23 nL; Kalypsis pin tool (Wako USA) equipped with a 1536-well pin head to transfer to the assay plates.
3; Incubation; 48 hours; 37C incubation.
4; Reagent;5uL; CellTiter Glo (Promega).
5; Detector; 425V; Luminescence; Viewlux PerkinElmer.
NOTES (numbers refer to Sequence numbers above)
1. The cell-based screening methods employed in this study were like those previously published. Briefly, the corresponding myeloma cell lines were screened in 1,536-well plates with 500 cells, 5-uL per well for inhibition of cell viability (assessed by measuring ATP levels with CellTiterGlo).
2. NCATS MIPE 4.0 library of approved and investigational drugs were added using the Kalypsis pin tool. Wells treated with DMSO only for 100% viability and media only for 0% viability were used as controls.
3. The assay plates were covered and incubated for 48 hours in a 37C, 5% CO2 incubator with controlled humidity.
4. After 48 hours, CellTilter-GloTM luminescent substrate mix (Promega) reagent was added to the assay plate and plates we incubated for 5 min at room temperature.
5. Signal was measured as median relative luminescence units on a ViewLux (PerkinElmer) multiplate reader.
[1] Heske CM, Davis MI, Baumgart JT, Wilson K, Gormally MV, Chen L, Zhang X, Ceribelli M, Duveau DY, Guha R, Ferrer M, Arnaldez FI, Ji J, Tran HL, Zhang Y, Mendoza A, Helman LJ, Thomas CJ. Matrix Screen Identifies Synergistic Combination of PARP Inhibitors and Nicotinamide Phosphoribosyltransferase (NAMPT) Inhibitors in Ewing Sarcoma. Clin Cancer Res. 2017 Dec 1;23(23):7301-7311. doi: 10.1158/1078-0432.CCR-17-1121. Epub 2017 Sep 12. PMID: 28899971; PMCID: PMC6636827.
Potency is the fitted concentration of half-maximal effect.

| SMILES | Potency |
| --- | --- |
| CN(C)c1ccc(C(=C2C=CC(=[N+](C)C)C=C2)c2ccc(N(C)C)cc2)cc1 | 0.001 µM (active) |
| CS(=O)(=O)c1ccc([C@@H](O)[C@@H](CO)NC(=O)C(Cl)Cl)cc1 | 13.2 µM (active) |
| CCc1c2c(nc3ccc(OC(=O)N4CCC(N5CCCCC5)CC4)cc13)-c1cc3c(c(=O)n1C2)COC(=O)[C@]3(O)CC | 0.418 µM (active) |
| CN(Cc1cc(Br)cc(Br)c1N)C1CCCCC1 | inactive |
| CC[C@H](NC(C)C)[C@H](O)c1ccc(O)c2[nH]c(=O)ccc12 | inactive |
| COC(=O)Nc1nc2ccc(Sc3ccccc3)cc2[nH]1 | 2.09 µM (active) |
| C1CCC(C(CC2CCCCN2)C2CCCCC2)CC1 (stereo not given) | 13.2 µM (active) |
| N[C@@H](C(=O)N[C@@H]1C(=O)N2C(C(=O)O)=C(Cl)CS[C@H]12)c1ccccc1 | inactive |
| C[C@@H]1CN(c2c(F)c(N)c3c(=O)c(C(=O)O)cn(C4CC4)c3c2F)C[C@H](C)N1 | inactive |
| Cc1ccc(S(=O)(=O)N[C@@H](Cc2ccccc2)C(=O)CCl)cc1 | 13.2 µM (active) |
| COc1ccc2cc3[n+](cc2c1OC)CCc1cc2c(cc1-3)OCO2 | 3.32 µM (active) |
| COC(c1ccccc1)(c1ccccc1)[C@H](Oc1nc(C)cc(C)n1)C(=O)O | inactive |
| C[C@@H]1C[C@H]2[C@@H]3CCC4=CC(=O)C=C[C@]4(C)[C@@]3(Cl)[C@@H](O)C[C@]2(C)[C@@]1(OC(=O)c1ccco1)C(=O)CCl | 10.5 µM (active) |
| Cc1cccc(Nc2ccncc2S(=O)(=O)NC(=O)NC(C)C)c1 | inactive |
| O=C(NCC1CN(c2ccc(N3CCOCC3=O)cc2)C(=O)O1)c1ccc(Cl)s1 (stereo not given) | inactive |
| Nc1nc(=S)c2[nH]cnc2[nH]1 | 5.9 µM (active) |
| CCCOc1ccc(C(=O)OCCN(CC)CC)cc1N | inactive |
| CCC(C)(C)c1ccc(CC(C)CN2C[C@@H](C)O[C@@H](C)C2)cc1 (stereo not given in full) | inactive |
| CCCc1nc(C)c2c(=O)[nH]c(-c3cc(S(=O)(=O)N4CCN(CC)CC4)ccc3OCC)nn12 | 10.5 µM (active) |
| CN1CCCC(n2nc(Cc3ccc(Cl)cc3)c3ccccc3c2=O)CC1 (stereo not given) | 1.87 µM (active) |

| SMILES | Potency |
| --- | --- |
| CC(C)C[C@H](NC(=O)[C@H](CCc1ccccc1)NC(=O)CN1CCOCC1)C(=O)N[C@@H](Cc1ccccc1)C(=O)N[C@@H](CC(C)C)C(=O)[C@@]1(C)CO1 | 0.001 µM (active) |
| COc1ccccc1OCC(O)COC(N)=O (stereo not given) | inactive |
| COC(=O)Nc1nc2ccc(C(=O)c3ccccc3)cc2[nH]1 | 2.35 µM (active) |
| Nc1[nH]c(=O)ncc1F | inactive |
| COc1cc2ncnc(Nc3cccc(Cl)c3)c2cc1OC | inactive |
| C[C@@H](CN1CC(=O)NC(=O)C1)N1CC(=O)NC(=O)C1 | 2.96 µM (active) |
| COc1ncnc(NS(=O)(=O)c2ccc(N)cc2)c1OC | inactive |
| O[C@@H](CNC[C@H](O)[C@H]1CCc2cc(F)ccc2O1)[C@@H]1CCc2cc(F)ccc2O1 | 20.9 µM (active) |
| CNCC[C@H](Oc1cccc2ccccc12)c1cccs1 | 2.64 µM (active) |
| CC(C)(Sc1cc(C(C)(C)C)c(O)c(C(C)(C)C)c1)Sc1cc(C(C)(C)C)c(O)c(C(C)(C)C)c1 | 5.9 µM (active) |
| Oc1c(Cl)cc(Cl)c2cccnc12 | 11.8 µM (active) |
| CCOCC(O)COc1ccc(NC(=O)CC[S+](C)C)cc1 (stereo not given) | inactive |
| CCOC(=O)[C@H](CCc1ccccc1)N[C@H]1CCc2ccccc2N(CC(=O)O)C1=O | 29.6 µM (active) |
| CN1CCN(c2c(F)cc3c(=O)c(C(=O)O)cn4c3c2OCN4C)CC1 | inactive |
| Nc1nc(F)nc2c1ncn2[C@@H]1O[C@H](CO)[C@@H](O)[C@@H]1O | 0.235 µM (active) |
| CCn1cc(C(=O)O)c(=O)c2cc(F)c(N3CCN(C)CC3)cc21 | inactive |
| COc1cc(NCc2ccc3nc(N)nc(N)c3c2C)cc(OC)c1OC | 0.743 µM (active) |
| COc1cc([C@@H]2c3cc4c(cc3[C@H](O)[C@H]3COC(=O)[C@H]23)OCO4)cc(OC)c1OC | inactive |
| O=P(O)(O)C(O)(Cc1cccnc1)P(=O)(O)O | inactive |
| O=NN(CCCl)C(=O)NC1CCCCC1 | inactive |
